Among all 5,500 compounds or so, about 2,000 (36%) were called active. Another 18% or so got no clear call; they are omitted. No stated cut-off is given here; in the data, active means normalized growth mostly below about 0.91 (no sharp cut-off); inconclusive means no clear call, values can overlap the other calls; inactive means mostly above about 0.92. This is one part of the list.
Test: chemical genetic growth profiling, strain panel (AID 1159580);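 further: tested at 20 µM; growth read once vehicle control cultures reached saturation at 30 °C; 1 = growth at the plate median or of vehicle wells; lower values mean less growth of the strain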
Conditions: S. cerevisiae deletion strains, growth OD

Measured: normalized growth

OCCc1ccccc1
inactive: locus YAL021C, strain ccr4, active compounds read low 0.971 | locus YAL026C, strain drs2, active compounds read low 0.98 | locus YAL030W, strain snc1, active compounds read low 0.968 | locus YBL061C, strain skt5, active compounds read low 0.985 | locus YBR009C, strain hhf1, active compounds read low 0.976 | locus YBR023C, strain chs3, active compounds read low 0.992 | locus YBR171W, strain sec66, active compounds read low 0.968 | locus YBR231C, strain swc5, active compounds read low 0.989 | locus YBR279W, strain paf1, active compounds read low 0.989 | locus YCL011C, strain gbp2, active compounds read low 0.989 | locus YCL016C, strain dcc1, active compounds read low 0.994 | locus YCL061C, strain MRC1, active compounds read low 0.994 | locus YCL069W, strain vba3, active compounds read low 0.99 | locus YCR088W, strain abp1, active compounds read low 0.983 | locus YDL005C, strain med2, active compounds read low 0.989 | locus YDL040C, strain nat1, active compounds read low 0.999 | locus YDR001C, strain nth1, active compounds read low 0.974 | locus YDR069C, strain doa4, active compounds read low 0.981 | locus YDR137W, strain rgp1, active compounds read low 0.948 | locus YDR159W, strain sac3, active compounds read low 0.98 | locus YDR195W, strain ref2 0.947 | locus YDR297W, strain sur2, active compounds read low 0.984 | locus YDR334W, strain swr1, active compounds read low 0.94 | locus YDR335W, strain msn5, active compounds read low 0.982 | locus YDR392W, strain spt3, active compounds read low 0.999 | locus YEL003W, strain gim4, active compounds read low 0.981 | locus YEL037C, strain rad23, active compounds read low 0.986 | locus YEL061C, strain CIN8 (second series), active compounds read low 0.977 | locus YER015W, strain faa2, active compounds read low 0.987 | locus YER016W, strain bim1, active compounds read low 0.99 | locus YER111C, strain swi4, active compounds read low 0.982 | locus YER155C, strain BEM2 (second series), active compounds read low 0.975 | locus YFR010W, strain ubp6, active compounds read low 0.973 | locus YGL167C, strain pmr1, active compounds read low 0.99 | locus YGL173C, strain kem1, active compounds read low 0.957 | locus YGL227W, strain vid30, active compounds read low 0.971 | locus YGL240W, strain doc1, active compounds read low 0.977 | locus YGL253W, strain hxk2, active compounds read low 0.986 | locus YHR013C, strain ard1, active compounds read low 0.99 | locus YHR027C, strain rpn1, active compounds read low 0.961 | locus YHR030C, strain SLT2, active compounds read low 0.97 | locus YHR079C, strain IRE1, active compounds read low 0.951 | locus YHR142W, strain chs7, active compounds read low 0.972 | locus YJL092W, strain hpr5, active compounds read low 0.988 | locus YJL095W, strain BCK1 (second series), active compounds read low 0.986 | locus YJL095W, strain BCK1, active compounds read low 1.02 | locus YJL115W, strain asf1, active compounds read low 0.976 | locus YJL129C, strain trk1, active compounds read low 1.03 | locus YJL154C, strain vps35, active compounds read low 0.969 | locus YJL164C, strain tpk1, active compounds read low 1 | locus YJL166W, strain qcr8, active compounds read low 0.989 | locus YJL187C, strain SWE1, active compounds read low 0.987 | locus YJR066W, strain TOR1, active compounds read low 0.952 | locus YKL160W, strain elf1, active compounds read low 0.996 | locus YKR026C, strain gcn3, active compounds read low 0.983 | locus YKR091W, strain srl3, active compounds read low 0.994 | locus YLL001W, strain dnm1, active compounds read low 0.999 | locus YLL026W, active compounds read low 0.97 | locus YLL041C, strain sdh2, active compounds read low 0.984 | locus YLR027C, strain aat2, active compounds read low 0.965 | locus YLR113W, strain HOG1, active compounds read low 1.01 | locus YLR221C, strain rsa3, active compounds read low 0.982 | locus YLR258W, strain gsy2, active compounds read low 0.992 | locus YLR262C, strain YPT6 (second series), active compounds read low 0.961 | locus YLR320W, strain mms22, active compounds read low 0.987 | locus YLR342W, strain FKS1, active compounds read low 0.988 | locus YLR357W, strain rsc2, active compounds read low 1 | locus YLR370C, strain arc18, active compounds read low 0.988 | locus YLR384C, strain iki3, active compounds read low 0.979 | locus YML120C, strain ndi1, active compounds read low 0.995 | locus YMR058W, strain fet3, active compounds read low 0.98 | locus YMR125W, strain sto1, active compounds read low 0.982 | locus YMR129W, active compounds read low 0.99 | locus YMR205C, strain PFK2, active compounds read low 0.963 | locus YMR231W, strain pep5, active compounds read low 0.99 | locus YNL071W, strain lat1, active compounds read low 0.986 | locus YNL183C, strain NPR1, active compounds read low 0.958 | locus YNL209W, strain ssb2, active compounds read low 0.988 | locus YNL248C, strain rpa49, active compounds read low 0.994 | locus YNL322C, strain KRE1 (second series), active compounds read low 0.988 | locus YNR049C, strain mso1, active compounds read low 0.975 | locus YOR001W, strain rrp6, active compounds read low 0.993 | locus YOR070C, strain gyp1, active compounds read low 0.986 | locus YOR080W, strain dia2, active compounds read low 0.996 | locus YOR083W, strain WHI5, active compounds read low 0.995 | locus YOR106W, strain vam3, active compounds read low 0.976 | locus YOR231W, strain MKK1, active compounds read low 0.973 | locus YOR265W, strain rbl2, active compounds read low 1 | locus YOR270C, strain vph1, active compounds read low 0.949 | locus YOR290C, strain snf2, active compounds read low 0.986 | locus YPL051W, strain arl3, active compounds read low 0.995 | locus YPL078C, strain atp4, active compounds read low 0.976 | locus YPL106C, strain sse1, active compounds read low 0.916 | locus YPL240C, strain hsp82, active compounds read low 0.997 | locus YPL256C, strain CLN2, active compounds read low 0.981
